According to PubChem BioAssay (NCATS):
A number with no mark means an inactive call. Records with an inconclusive call do not appear. Entries that show only a call come without a potency. Active and inactive are the calls of the source. Calls come from the whole dose curve; as a rule, active = well fitted curve in the direction sought with a large enough effect; inconclusive = small, poorly fitted or top-dose-only effect, or another doubt; inactive = no such curve, though single readings can be large; an effect the other way counts as inactive or inconclusive.

Columns and labels:
[1] = qHTS for Activators of Parkin Expression: LOPAC Validation Assay (NLuc Reporter) (AID 720572)
Method in brief: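 Cells harboring the Parkin-promoter coincidence reporter were treated for 24 h at seven concentrations. NLuc output was measured sequentially after the FLuc channel and scaled between DMSO and positive control values.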

[2] = qHTS for Activators of Parkin Expression: LOPAC Validation Assay (FLuc Reporter) (AID 720573)
Method in brief: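 FLuc signal from Parkin-promoter coincidence reporter neuronal cells, normalized to DMSO and positive control (100%). Cells (1,500/well) pre-incubated 24 h, then exposed to LOPAC compounds in 7-point dose response for 24 h at 37 C, 5% CO2.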

[3] = biological target: T1, Hexokinase-4 (Homo sapiens) + Glucokinase regulatory protein (Homo sapiens) (UniProt P35557+Q14397); assay: qHTS assay for inhibitors of recombinant human GCK-GKRP interaction: Diaphorase-coupled assay (AID 743205)
T1 sequence (P35557 whole entry, looked up): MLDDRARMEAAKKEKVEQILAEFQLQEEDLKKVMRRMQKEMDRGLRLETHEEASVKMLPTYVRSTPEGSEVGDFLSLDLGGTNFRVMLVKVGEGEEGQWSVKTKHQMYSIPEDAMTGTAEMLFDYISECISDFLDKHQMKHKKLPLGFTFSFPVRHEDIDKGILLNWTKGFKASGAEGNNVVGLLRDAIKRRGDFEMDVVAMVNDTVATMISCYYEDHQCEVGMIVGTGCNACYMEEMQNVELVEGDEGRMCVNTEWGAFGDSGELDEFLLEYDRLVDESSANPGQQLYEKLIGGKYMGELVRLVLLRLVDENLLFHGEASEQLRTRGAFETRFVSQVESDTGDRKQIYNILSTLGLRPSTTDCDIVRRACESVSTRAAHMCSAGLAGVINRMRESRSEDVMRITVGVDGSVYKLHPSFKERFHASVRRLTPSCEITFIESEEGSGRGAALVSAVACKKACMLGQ
T1 sequence (Q14397 whole entry, looked up): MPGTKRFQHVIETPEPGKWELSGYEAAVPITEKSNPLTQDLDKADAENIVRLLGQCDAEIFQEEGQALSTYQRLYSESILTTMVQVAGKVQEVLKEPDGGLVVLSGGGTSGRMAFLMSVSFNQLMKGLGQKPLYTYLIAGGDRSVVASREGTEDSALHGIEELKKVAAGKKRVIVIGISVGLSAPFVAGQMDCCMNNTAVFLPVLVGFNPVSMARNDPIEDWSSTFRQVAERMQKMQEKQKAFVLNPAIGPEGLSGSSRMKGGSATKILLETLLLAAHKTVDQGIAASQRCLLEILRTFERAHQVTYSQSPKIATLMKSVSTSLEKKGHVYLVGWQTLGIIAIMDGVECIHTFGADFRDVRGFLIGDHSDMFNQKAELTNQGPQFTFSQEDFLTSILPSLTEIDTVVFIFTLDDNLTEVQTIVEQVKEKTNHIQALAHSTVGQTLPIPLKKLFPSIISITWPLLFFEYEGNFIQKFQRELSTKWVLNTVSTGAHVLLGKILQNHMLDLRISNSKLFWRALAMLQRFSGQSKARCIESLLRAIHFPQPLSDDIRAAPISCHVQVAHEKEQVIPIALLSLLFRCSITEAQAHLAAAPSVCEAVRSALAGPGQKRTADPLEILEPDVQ
Method in brief: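 A kinetic fluorescence read (Ex 525/Em 590 nm, every minute for 30 minutes) tracked resorufin from a G6PDH-diaphorase coupled GCK reaction. It contained 10 nM GST-GCK, 10 nM FLAG-GKRP, 5 mM glucose, 0.4 mM ATP in Hepes pH 7.6. Normalized to with/without-enzyme DMSO controls.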

[4] = biological target: T1, Hexokinase-4 (Homo sapiens) + Glucokinase regulatory protein (Homo sapiens); assay: qHTS assay for inhibitors of recombinant human GCK-GKRP interaction: ADP-Glo assay (AID 743206)
Method in brief: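 Pin-transferred compounds meet a 15 nM GST-GCK/15 nM FLAG-GKRP/2 uM S6P mix (dispense concentrations). ATP is then added to 0.4 mM final with 5 mM glucose, and the reaction runs 60 min at room temperature. ADP is quantified luminescently.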

[5] = biological target: T1, Hexokinase-4 (Homo sapiens) + Glucokinase regulatory protein (Homo sapiens); assay: qHTS assay for inhibitors of recombinant human GCK-GKRP interaction: HTRF assay (AID 743207)
Method in brief: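 After 60 min equilibration at room temperature with anti-FLAG XL665 and anti-GST antibodies, FRET ratio (665/615 nm, excitation 320 nm) was read. Proteins: GST-GCK and FLAG-GKRP, each 5 nM, plus 2 uM S6P, pH 7.1 buffer; GCK-free wells define minimum signal.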

[6] = qHTS Assay for Identifying Gametocytocidal Compounds (AID 743244); note: potency is the fitted concentration of half-maximal effect;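 for max response: actives lower the fluorescent signal which means gametocytes are killed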; conditions: P. falciparum 3D7 stage III-V gametocytes, alamarBlue, 72 h; max response: stronger effect = lower value
Method in brief: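 Using 20,000 stage III–V 3D7 gametocytes per well, compounds were incubated 72 h under 37 °C/5% CO2. Viability was then assessed by 24 h alamarBlue reduction, measured fluorometrically at 525/598 nm.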

For NC(=O)CI, the Potency [1] was “inactive”, the outcome [2] was “inactive” and the Potency [3] was “inactive”. For the same molecule, the outcome [4] was “inactive”, the outcome [5] was “inactive” and the max response [6] was 8.04%.
With CN1CC[C@@]2(C)c3cc(OC(=O)Nc4ccccc4)ccc3N(C)[C@@H]12 the Potency [1] was “inactive”, the outcome [2] was “inactive” and the Potency [3] was “inactive”. For the same molecule, the outcome [4] was “inactive”, the outcome [5] was “inactive” and the Potency [6] was 1120 nM (active).
For CCCN(CCC)C1Cc2cc(OC)c(OC)cc2C1, the Potency [1] was “inactive”, the outcome [2] was “inactive” and the Potency [3] was “inactive”. The outcome [4] was “inactive”, the outcome [5] was “inactive” and the max response [6] was 13.4%.
For COc1cc(CC(C)N)c(OC)cc1I (stereo not given), the Potency [1] was “inactive”, the outcome [2] was “inactive” and the Potency [3] was “inactive”. For the same molecule, the outcome [4] was “inactive”, the outcome [5] was “inactive” and the max response [6] was 3.52%.
In the case of NC(=O)COc1c(F)cc(SCCNS(=O)(=O)c2ccccc2)cc1F, the Potency [1] is reported as “inactive”, the outcome [2] is reported as “inactive” and the Potency [3] is reported as “inactive”. The outcome [4] was “inactive”, the outcome [5] was “inactive” and the max response [6] was 9.54%.
For CN1CCc2cccc(Cl)c2CC1, the Potency [1] was “inactive”, the outcome [2] was “inactive” and the Potency [3] was “inactive”. For the same molecule, the outcome [4] was “inactive”, the outcome [5] was “inactive” and the max response [6] was 33.5%.
In the case of CO[C@H]1CC=C2CCN3CCC4=C(CC(=O)OC4)[C@]23C1, the Potency [1] is reported as “inactive”, the outcome [2] is reported as “inactive” and the Potency [3] is reported as “inactive”. The outcome [4] was “inactive”, the outcome [5] was “inactive” and the max response [6] was -3.4%.
For C[C@H](Cc1ccc2c(c1)OC(C(=O)O)(C(=O)O)O2)NC[C@H](O)c1cccc(Cl)c1, the Potency [1] was “inactive”, the outcome [2] was “inactive” and the Potency [3] was “inactive”. For the same molecule, the outcome [4] was “inactive”, the outcome [5] was “inactive” and the max response [6] was 13.1%.
With N[C@@H](Cn1ccc(=O)[nH]c1=O)C(=O)O the Potency [1] was “inactive”, the outcome [2] was “inactive” and the Potency [3] was “inactive”. For the same molecule, the outcome [4] was “inactive”, the outcome [5] was “inactive” and the max response [6] was 15.1%.
With CCCn1c(C)c(C(=O)c2ccc3ccccc3c2)c2ccccc21 the Potency [1] was “inactive”, the outcome [2] was “inactive” and the Potency [3] was “inactive”. The outcome [4] was “inactive”, the outcome [5] was “inactive” and the max response [6] was 6.14%.
